Reference: PubChem BioAssay (NCATS)
Records with an inconclusive call do not appear. Active and inactive are the calls of the source. Calls come from the whole dose curve; as a rule, active = well fitted curve in the direction sought with a large enough effect; inconclusive = small, poorly fitted or top-dose-only effect, or another doubt; inactive = no such curve, though single readings can be large; an effect the other way counts as inactive or inconclusive.

Experiments:
[1] = qHTS to identify inhibitors of the type 1 interferon - major histocompatibility complex class I in skeletal muscle: primary screen against the NCATS Pharmaceutical Collection (AID 1347407);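 note: luminescence of HiBiT knocked into endogenous HLA-B as interferon-induced MHC class I level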
Outline: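 Cells were seeded with 4 ng/ml IFN-beta, incubated 1 h, then dosed with compounds over eight 1:5 steps up to 46 uM final. After 24 h at 37 C, HiBiT lytic reagent was added and luminescence read after 10 min lysis in the dark.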

[2] = molecular target: Protein phosphatase 1D (Homo sapiens) (UniProt O15297); experiment: RapidFire Mass Spectrometry qHTS Assay for Modulators of WT P53-Induced Phosphatase 1 (WIP1) (AID 1347424);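 note: amount of dephosphorylated VEPPL-S-QETFS peptide product formed by WIP1; series mostly up to about 63 µM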
Chain of Protein phosphatase 1D (Homo sapiens) (O15297 whole entry, looked up): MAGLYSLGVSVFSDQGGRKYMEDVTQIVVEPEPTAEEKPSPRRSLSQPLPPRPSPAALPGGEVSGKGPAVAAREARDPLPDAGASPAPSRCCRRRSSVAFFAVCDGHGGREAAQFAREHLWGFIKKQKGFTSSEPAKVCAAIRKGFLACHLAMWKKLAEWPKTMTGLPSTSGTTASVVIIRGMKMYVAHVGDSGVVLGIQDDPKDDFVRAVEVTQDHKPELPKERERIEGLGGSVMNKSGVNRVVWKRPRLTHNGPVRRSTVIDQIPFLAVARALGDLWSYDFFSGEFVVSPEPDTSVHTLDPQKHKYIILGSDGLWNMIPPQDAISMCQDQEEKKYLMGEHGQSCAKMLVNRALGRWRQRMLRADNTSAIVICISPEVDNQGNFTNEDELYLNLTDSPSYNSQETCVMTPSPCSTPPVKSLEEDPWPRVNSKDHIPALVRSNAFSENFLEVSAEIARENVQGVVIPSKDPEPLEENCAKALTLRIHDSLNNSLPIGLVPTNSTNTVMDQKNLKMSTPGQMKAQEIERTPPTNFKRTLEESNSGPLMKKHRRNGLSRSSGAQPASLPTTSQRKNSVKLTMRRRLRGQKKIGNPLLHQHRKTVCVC
Outline: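 10 nM WIP1 preincubated with compounds 1 hr at room temperature in pH 7.5 Tris buffer with 30 mM MgCl2, 1 mM TCEP; 2 uM VEPPL-pS-QETFS phosphopeptide for 5 min, formic acid quench; dephosphorylated product quantified by RapidFire MS against labelled standard.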

[3] = molecular target: Protein phosphatase 1D (Homo sapiens) (UniProt O15297); experiment: Rhodamine-PBP qHTS Assay for Modulators of WT P53-Induced Phosphatase 1 (WIP1) (AID 1347425)
Outline: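 Read-out: Rhodamine-PBP fluorescence (ex 525/em 598 nm) for released Pi, read each minute for 11 min after adding 10 uM VEPPL-pS-QETFS; signal taken as f1 minus pre-substrate f0. Enzyme 5 nM WIP1 with 1 hr room-temperature compound preincubation.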

[4] = Primary qHTS for inhibitors of La Crosse Virus (LACV) - induced cell death in SH-SY5Y cells (AID 1508616);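 note: top concentration of the series differs between compounds; higher means more rescue of cells from virus-induced death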
Outline: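 Protection against LACV-induced cell death is scored in SH-SY5Y cells exposed to compounds and virus (0.01 MOI) for 6 days. Data normalized to virus-infected DMSO wells and virus-free DMSO wells.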

[5] = molecular target: Calcium and integrin-binding protein 1 (Homo sapiens) (UniProt Q99828); experiment: Confirmatory qHTS for Identification of Calcium Integrin Binding Protein 1 (CIB1) Competitor (AID 1508617); note: nearly all actives have a fitted effect of over 65% in size
Chain of Calcium and integrin-binding protein 1 (Homo sapiens) (Q99828 whole entry, looked up): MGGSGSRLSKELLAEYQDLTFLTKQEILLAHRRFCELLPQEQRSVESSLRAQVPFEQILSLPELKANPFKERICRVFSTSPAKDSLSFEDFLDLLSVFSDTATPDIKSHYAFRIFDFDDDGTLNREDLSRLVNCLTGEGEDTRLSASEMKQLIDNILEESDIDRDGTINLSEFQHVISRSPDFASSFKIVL
Outline: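 Fluorescence polarization competition: CIB1-GST (1 uM final) in 5 mM HEPES pH 7.4, 125 mM NaCl, 5 mM CaCl2, 0.01% Tween20 preincubated 15 min RT with compound (up to 114 uM), then FITC-alphaIIb peptide (100 nM) added, 15 min RT.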

Measured: Potency

CCNC(=O)/C=C/c1cccc(Br)c1
not listed: [5]
inactive: all other assays above

CC(C)Nc1cccnc1N1CCN(C(=O)c2cc3cc(NS(C)(=O)=O)ccc3[nH]2)CC1
not listed: [5]
inactive: all other assays above

CCOCCn1c(N2CCCN(C)CC2)nc2ccccc21
not listed: [5]
inactive: all other assays above

O=C(Nc1ccc([N+](=O)[O-])cc1)Nc1ccc([N+](=O)[O-])cc1
not listed: [5]
inactive: all other assays above

CC1CCc2c(N3CCC(O)CC3)c(F)cc3c(=O)c(C(=O)O)cn1c23 (stereo not drawn)
not listed: [5]
inactive: all other assays above

COc1ccccc1N1CCN(CCCCNC(=O)c2ccc(-c3ccc(C(C)=O)cc3)cc2)CC1
not listed: [5]
inactive: all other assays above

OCc1ccccn1
not listed: [5]
inactive: all other assays above

CC(=C(CCOC(=O)C(C)C)SSC(CCOC(=O)C(C)C)=C(C)N(C=O)Cc1cnc(C)nc1N)N(C=O)Cc1cnc(C)nc1N
not listed: [5]
inactive: all other assays above

CCOc1ccccc1OCCN[C@H](C)Cc1ccc(OC)c(S(N)(=O)=O)c1
not listed: [5]
inactive: all other assays above

Cc1c[nH]c2ccccc12
not listed: [5]
inactive: all other assays above

CN(C)C(=O)Nc1ccc(Cl)c(Cl)c1
not listed: [5]
inactive: all other assays above

CN1CCc2cccc3c2[C@H]1Cc1ccc(O)c(O)c1-3
inactive: [5]

CN(C)CCN1C(=O)c2ccccc2N(C)c2ccccc21
inactive: [2] | [3] | [4]
